# Compound activity (PubChem BioAssay)
# Only a selection was taken, and hits are over-represented in it overall.
# Pf Dd2 inh: Plasmodium falciparum Dd2 growth inhibition; P. falciparum Dd2 growth, SYBR Green, 72 h; Potency, µM (highest dose often 28.9 µM), inactives show at the top dose activity, negative = inhibition, usual class: inhibitors; hit rate 4.3% among 120,000; AID 1347417; active = well fitted inhibition curve with a large enough effect;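 note: plate controls were DMSO vehicle for no effect and reference drug for full effect; nearly all actives have a fitted effect of over 65% in size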
#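 Readout: SYBR Green fluorescence, 485 nm excitation, 535 nm emission, after ~16 h lysis at 37C. Before that, Dd2-infected red cells (2.5% hematocrit) grew 72 h with compound, 29 uM top final concentration.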
# Active calls of the source: *; i = inactive; [ ] = dose if it differs, or a comment. Potency is the fitted concentration of half-maximal effect.
SMILES,Pf Dd2 inh
Cc1occc1C(=O)N1C[C@@H](CO)[C@H](c2nc(C3CC3)no2)C1,-2.0%
CC(C)n1nc(OC(C)(C)C(=O)NCCc2ccccn2)c2cc(CN3CCOCC3)ccc21,i
CCN(CC)C[C@H]1O[C@H](Cc2cc(-c3ccc(F)cc3)on2)CC[C@@H]1O,7.08µM*
COc1ccc(CN2Cc3cc(NC(=O)c4ccc5c(c4)OCO5)ccc3OC(C)C2=O)cc1 (centres undefined),-7.3%
Cc1noc(C)c1-c1cc2c(c(-c3cccc(CO)c3)c1)C(=O)N(C)C2=O,i
O=C(CN1CCN(C2CCCC2)CC(O)C1)NCCc1ccccc1 (centres undefined),-20.0%
Cc1cc(Cl)ccc1S(=O)(=O)N1CCC(Oc2ccc(C(N)=O)cn2)CC1,-63.3%
O=C(Nc1ccccc1)N1CCOC(CN(CC2CC2)C(=O)c2cccc(F)c2)C1 (centres undefined),i
CSc1ncccc1C(=O)N[C@@H]1CCOC[C@H]1Oc1ccc(C#N)cc1,-10.0%
COc1ccc(-c2cc(-c3ccncc3)cn3cncc23)cc1,10µM*
CCC1=NS(=O)(=O)c2cc(NC(=O)C3CC3)ccc2N1CCOC,-15.5%
CN[C@@H](C)C(=O)N1CC[C@H](NC(=O)c2ccncc2)C[C@H]1C(=O)N[C@@H](Cc1ccc(OC)cc1)C(N)=O,28.2%
Cc1cccc(NC(=O)CSc2ncc3c(n2)-c2cc(Cl)ccc2N(C)S3(=O)=O)c1C,i
O=C(O)Cc1cc(C2CCN(Cc3cn(-c4ccccc4)nn3)CC2)n[nH]1,2.1%
Cc1noc(C)c1CC(=O)N1CCC(Cc2noc(-c3ccccc3)n2)C1 (centres undefined),-16.7%
Clc1ccc(Nc2cnc3ccc(-c4ccccc4)nn23)nc1,i
CCc1cccc(C)c1NC(=O)Cn1cccc1-c1nc(-c2ccc3c(c2)OCO3)no1,-11.3%
CCC1(N2CCN(C)CC2)CCN(C(=O)CCC2CCCC2)C1 (centres undefined),i
CCCN1CCN(C(=O)Cn2c(-c3cccs3)cc3cc(F)ccc32)CC1,-18.1%
COCCNC(=O)C(=O)Nc1ccc2nc3n(c(=O)c2c1)CCCCC3,-16.7%
Cc1cnc(N2CC3CCC(C2)N3CC(F)(F)F)c([N+](=O)[O-])c1,-2.3%
CCOc1ccccc1C(=O)N1[C@@H]2CC[C@H]1CC(NC(=O)c1ccc(F)cc1)C2 (some centres undefined),-22.8%
O=C(Cn1nc2c(cc1=O)CCCC2)N1CCN(c2ccc(Cl)cc2)CC1,2.4%
O=C(NCc1ccccn1)c1nc(-c2cccnc2)c2ccccn12,-14.4%[44.1 µM]
CCC(C)NC(=O)C1COC2(CCN(C(=O)c3cccc(C)c3)CC2)N1C(=O)c1ccc(OC)cc1 (centres undefined),i
SMILES,Pf Dd2 inh
COCCOc1ccc(C(=O)N[C@@H]2CN(C(=O)Nc3cccc(C#N)c3)CCC[C@H]2O)cc1,i
Cc1ccc(NC(=O)CCS(=O)(=O)c2cc(Br)cc3c2N(C(=O)C2CC2)CC3)cc1,1µM*
Cc1cccc(OC[C@H]2C[C@@H](NC(=O)c3ccccc3)[C@H](O)[C@@H]2O)n1,-11.7%[44.1 µM]
Cc1ccc(-c2nc3ccc(Cl)cn3c2Nc2ccc3c(c2)OCCO3)s1,32.6%
Cc1ccc(NC(=O)C2CCCN(c3cn[nH]c(=O)c3)C2)cc1C (centres undefined),-7.8%
COCCNc1ccc2nnc(-c3cc(C#N)ccn3)n2n1,24.6%[44.1 µM]
Cc1ccc(C(=O)N2CCc3sc(C(=O)NCc4ccc(C)o4)cc3C2)cc1,11.2µM*
Cc1ccc(S(=O)(=O)N2CCCC(Cn3cnc4cccnc43)C2)c(C)c1 (centres undefined),i
Oc1cccc(Nc2cnc3ccc(-c4ccc(F)cc4)nn23)c1,i
O=C(NC1CC1)c1cc(C2CC2)nc2onc(C3CCNCC3)c12,6.4%
CCOCCCNC(=O)N1Cc2ccccc2OC2(CCN(C)CC2)C1,i
O=C(CC1N=C2c3ccccc3N=C(SCc3ccc(F)cc3)N2C1=O)NCCc1ccccc1 (centres undefined),-18.2%
COc1ccc(-c2nc(C)nc3c2CCN(Cc2ccnn2C)CC3)cc1,i
COC(=O)[C@@H](C)NC(=O)[C@H]1CN(C(=O)c2cccnc2)CCN1C(=O)NC1CCCCC1,14.1%
Cc1ncc2c(c1CNC(=O)c1ccc(OC(F)F)cc1)CCNC2,0.6%
COc1ccc(-c2nc3c(c(SCC(=O)Nc4cc(C)cc(C)c4)n2)Cc2c(CO)cnc(C)c2O3)cc1,48.9%
COc1ccc(-c2cc(N3CCCN(C(=O)c4ccc(OC)c(F)c4)CC3)n[nH]2)cc1,i
O=C(c1ccccn1)N1CCC2(CC1)CC(N(Cc1ccccc1)C1CC1)CCO2 (centres undefined),-6.1%
COc1ccc(C(=O)CC2(O)C(=O)N(Cc3ccccc3Cl)c3ccccc32)cc1 (centres undefined),9.4%
CCOc1ccc2oc(=O)cc(CN3CCN(c4ccccc4)CC3)c2c1,i
COc1ccc(C(=O)Nc2cccc(-c3nnc4n3CCCC4)c2)cc1OC,5.01µM*
COc1cccc(CNC(=O)Cn2c(N3CCc4ccccc4C3)nc(C)cc2=O)c1,-20.0%
O=C(C1CCC1)N1CCC2(CC1)NCCc1c2[nH]c2ccccc12,-1.7%
O=C(NC1CCCCCCC1)C1CCCN(C2CCN(Cc3ccncc3)CC2)C1 (centres undefined),12.6µM*
F[C@@H]1CN(Cc2ccc3c(c2)OCCO3)C[C@@H]1OCc1nc2ccccc2[nH]1,i
SMILES,Pf Dd2 inh
O=C1CCN(C(=O)C2(c3ccccc3)CC2)CCCC(C(=O)NCc2ccccc2)CCN1 (centres undefined),0.398µM*
COc1ccc(-c2cc(-c3cccc(NC(C)=O)c3)cn3cncc23)cn1,2µM*
COc1ccc(S(=O)(=O)N2[C@@H]3CC[C@H]2CC(NC(=O)c2ccc(F)cc2)C3)cc1OC (some centres undefined),-17.4%
C#CCNC(=O)C1CN(Cc2ccccc2)C(=O)N1 (centres undefined),-13.0%[44.1 µM]
O=C1CC(c2ccccc2)N(C(=O)CNC(=O)c2cc(-c3ccc(F)cc3)n[nH]2)CCCCCN1 (centres undefined),i
CN(Cc1ccc(-c2ccccc2)cc1)C(=O)c1ccc(C(F)(F)F)cc1,0.1%
O=C(Nc1cccc(-c2nnc3n2CCCC3)c1)c1cc(C2CC2)[nH]n1,3.98µM*
COCCN1C(=O)CC[C@]2(C(=O)NCc3ccc(C)cc3)CCCC[C@@H]12,-5.3%
CCC(CC)NC(=O)C1CCc2ncc(-c3ccsc3)n2C1 (centres undefined),i
COc1ccc(-c2nc(CN3CCC(C(=O)NCCCN4CCN(c5ccccc5F)CC4)CC3)c(C)o2)cc1OC,10µM*
CCOC(=O)C1=C(CN2CCN(C)CC2)NC(=O)NC1c1ccc(F)cc1 (centres undefined),48.7%
CCCS(=O)(=O)N1CCCC1c1noc(CCC(=O)N2CCN(C)CC2)n1 (centres undefined),-21.7%
CCOc1ccc(CNCc2c(C(=O)O)n(Cc3ccc(OC)cc3)c3ccccc23)cc1,10µM*
O=C(c1cccc(Cn2cccn2)c1)N1CC[C@H](CO)[C@H](O)C1,2.3%
O=C1CCN(S(=O)(=O)c2ccccc2)CCCC(C(=O)NCc2cccnc2)CCN1 (centres undefined),-2.7%
